Data published in PubChem BioAssay (NCI).
About 83,000 compounds went through this panel and 20% of them were active in at least one assay; those are over-represented in the sample as a whole.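 Method: cells in 96-well plates; compound added at one concentration; 48 h incubation; percent growth measured; values under 10 scored active.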 The source made the active and inactive calls.

system: HL-60(TB) leukemia; assay: NCI-60 one-dose screen, 48 h (100 = growth as untreated, 0 = no growth, -100 = all killed); conditions: 10 µM unless noted

Row | Structure (SMILES) | growth
1 | COc1ccc(C2=Nc3c(N)ncnc3NC(c3ccc4c(c3)OCO4)C2)cc1 (stereo not given) | 124% (inactive)
2 | C#CCN1C(=O)c2ccccc2N(CC#C)C12CCN(Cc1cn(CC(=O)Nc3ccccc3C(N)=O)nn1)CC2 | 86.6% (inactive)
3 | COc1ccc(-n2c(COc3ccc(F)cc3)n[nH]c2=S)cc1 | 126% (inactive)
4 | COc1ccc(/C=c2/c(=O)[nH]c3nc4sc(C)c(C)c4c(=O)n23)cc1 | 71.8% (inactive)
5 | Cc1cc(Cl)ccc1Nc1nc(C(F)(F)F)ccc1C(=O)N/N=C/c1ccccc1Cl | 12.5% (inactive)
6 | CCN(CC)CCCCNc1c2ccc(Cl)cc2nc2ccc(OC)cc12 | -34.8% (active)
7 | CCn1c(C)nc([N+](=O)[O-])c1Sc1nc(N)nc2nc[nH]c12 | 50.9% (inactive)
8 | CCOC(=O)c1cc(C(=O)c2cc(OC)c(OC)c(OC)c2)n2ccccc12 | -24.6% (active)
9 | COc1cccc(/C=N\NC(=O)c2ccncc2)c1O | 9.43% (active)
10 | O=C(Cc1ccc(NC(=O)c2cccc(Cl)c2)cc1)NCc1ccccc1 | -14% (active)
11 | CC[C@@H](C)[C@H](NC(=O)Cn1cc(CNC(=O)[C@@H](NC(=O)OCc2ccccc2)C(C)C)nn1)C(=O)O | 113% (inactive)
12 | Cc1cc2oc(/C=C/c3ccccc3)cc(=O)c2c(C)c1Cl | 80.8% (inactive)
13 | Cc1[nH]c(C(=O)Nc2ccc(C(N)=O)cc2NC(C)C)c(Cl)c1Cl | 99.7% (inactive)
14 | COc1ccc2nc(SCC(=O)Nc3ccccc3C)[nH]c2c1 | 100% (inactive)
15 | Clc1nc2ccccc2cc1Cn1nnc(Cc2ccccc2)n1 | 87.9% (inactive)
